# Records with an inconclusive call do not appear. Calls of active or inactive are those of the source. How the source made its calls: active means hit-call score of the fitted dose curve at least 0.9, where 1 is the maximum; inconclusive means response in the unintended direction; inactive means score below 0.9.
# Assay: ACEA_ER_AUC_viability: ACEA Biosciences xCELLigence Real-Time Cell Analysis on Estrogen Receptor Agonism for Viability (AID 2283782);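 further: continuous compound exposure with impedance area under curve over 80 h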
# Procedure: ACEA_ER is a cell-based, single-readout assay that uses T47D, a human breast cell line, with measurements taken at 80 hours after chemical dosing in a 96-well plate, although TO2 (mc0.srcf) used a 384-well plate. Differences in plate size can be ignored given data normalization.ACEA_ER_AUC_viability is one of two assay component(s) measured or calculated from the ACEA_ER assay. It is designed to make measurements of real-time cell-growth kinetics, a form of growth reporter, as detected with electrical impedance signals by Real-Time Cell Electrode Sensor (RT-CES) technology.Data from the assay component ACEA_ER_AUC_viability was analyzed in the positive analysis fitting direction relative to DMSO as the negative control and baseline of activity. Using a type of growth reporter, loss-of-signal activity can be used to understand changes in the viability. Furthermore, this assay endpoint can be referred to as a secondary readout, because this assay has produced multiple assay endpoints where this one serves a viability function. To generalize the intended target to other relatable targets, this assay endpoint is annotated to the cell cycle intended target family, where the subfamily is cytotoxicity.
# The xCELLigence system Multi-E-Plate stations were used to measure the time-dependent response to chemicals. Each compound was tested in an eight-point, 1:4 serial dilution series starting at a maximum final concentration of 100 uM. A maximum starting concentration of 0.5% DMSO was present in the 100 uM chemical samples and was diluted along with the test article dilution series. The screen was performed in biological duplicate using two separate, 96-well, E-Plates 96 for each dilution series (n = 2). Positive controls (MG132 and E2) and a negative control (assay media) were tested in quadruplicate on each testing plate. Then, 0.5% and 0.125% DMSO were tested in duplicates in each plate to serve as solvent controls for the 2 highest concentrations of testing compounds: 100 uM and 25 uM. Reference compounds were tested with 8 concentrations with 1:5 serial dilutions. All screening was carried out by ACEA Biosciences, Inc. (San Diego, CA). T-47D cells purchased from ATCC were maintained in RPMI1640 media supplemented with 10% characterized fetal bovine serum (FBS). Before screening, T-47D cells were preconditioned in assay medium: phenol red-free RPMI1640 supplemented with 10% charcoal-stripped FBS. Cells were then detached and seeded in E-Plates 96 in assay medium. After overnight monitoring of growth once every hour, compounds were added to […] cells and remained in the medium until the end of the experiment. Cellular responses were then recorded once every 5 min for the first 5 h, and once every hour for an additional 100 h.
SMILES,AC50,outcome
COc1cc([C@@H]2c3cc4c(cc3[C@@H](O[C@@H]3O[C@@H]5CO[C@@H](C)O[C@H]5[C@H](O)[C@H]3O)[C@H]3COC(=O)[C@H]23)OCO4)cc(OC)c1O,10.6 µM (active),–
CCCCOCC,–,inactive
CCCCCCCCC=CCCCCCCCC1=NCCN1CCO,10.9 µM (active),–
CCOC(=O)CC(C)O (stereo not given),–,inactive
CCOCCOCCOCC,–,inactive
Oc1ccc2cc(SSc3ccc4cc(O)ccc4c3)ccc2c1,87.1 µM (active),–
CCCCCCCCCCCCN1CCCCCC1=O,31.3 µM (active),–
C=CC(C)C#N (stereo not given),–,inactive
ON=C1CCCCC1,–,inactive
COc1ccccc1N=Nc1c(S(=O)(=O)O)cc2cc(S(=O)(=O)O)cc(NC(C)=O)c2c1O,–,inactive
Cc1ccc(S(=O)(=O)Oc2ccc(N=Nc3ccc(-c4ccc(N=Nc5c(O)ccc6cc(S(=O)(=O)O)cc(S(=O)(=O)O)c56)c(C)c4)cc3C)cc2)cc1,–,inactive
BrCc1cccc(Oc2ccccc2)c1,–,inactive
CC(C)NCC(O)COc1ccc(CC(N)=O)cc1 (stereo not given),–,inactive
Cc1cc(C)nc(NS(=O)(=O)c2ccc(N)cc2)n1,–,inactive
CCCCCC(C=O)=Cc1ccccc1,80 µM (active),–
CN(C)c1ccncc1,32.7 µM (active),–
C=CCCCCCCCCCC,–,inactive
CCCC(=O)OC(C)(C)Cc1ccccc1,–,inactive
NCc1ccco1,–,inactive
CCCCCCC(CO)CCCC (stereo not given),76.9 µM (active),–

SMILES,AC50,outcome
Nc1ccc(Cl)c([N+](=O)[O-])c1,–,inactive
COc1ccc(N=Nc2cc(C)c(N=Nc3ccc(S(=O)(=O)O)cc3)cc2OC)cc1,–,inactive
C=C(CC(=O)O)C(=O)O,–,inactive
CC1CC(O)CC(C)(C)C1 (stereo not given),–,inactive
O=[N+]([O-])c1cccc(Cl)c1,–,inactive
CC(=O)O[C@@H]1CC2CCC1(C)C2(C)C (stereo not given in full),–,inactive
CCC(=O)OCCOc1ccccc1,–,inactive
c1ccc(CN(Cc2ccccc2)Cc2ccccc2)cc1,89 µM (active),–
CC/C=C\CCOC(=O)CC,–,inactive
COCCOCCOCCO,–,inactive
Clc1ccc(C(c2ccccc2Cl)C(Cl)Cl)cc1 (stereo not given),29.2 µM (active),–
CC1CCC(C(C)C)C(O)C1 (stereo not given),–,inactive
CS(=O)(=O)c1ccc(Cl)cc1,–,inactive
CC(=O)NCCO,–,inactive
CCOc1ccc(N=Nc2ccc(C=Cc3ccc(N=Nc4ccc(OCC)cc4)cc3S(=O)(=O)O)c(S(=O)(=O)O)c2)cc1,–,inactive
CC(=O)OCCCc1ccccc1,–,inactive
CC(C)c1ccccc1O,–,inactive
CS(=O)(=O)OCCCCOS(C)(=O)=O,–,inactive
CC(C)(N=C=O)c1cccc(C(C)(C)N=C=O)c1,33.1 µM (active),–
C=C(C)C(=O)OCC(CC)(COC(=O)C(=C)C)COC(=O)C(=C)C,–,inactive
